# Assay results: PubChem BioAssay (NCATS)
# Inconclusive results are not listed. A call without a number means that no potency is given here. A number with no mark means an inactive call. Active and inactive are the calls of the source. Calls follow the shape of the dose curve; as a rule, active = well fitted curve in the direction sought with a large enough effect; inconclusive = small, poorly fitted or top-dose-only effect, or another doubt; inactive = no such curve, though single readings can be large; an effect the other way counts as inactive or inconclusive.
# Legend:
# [1] = BET inhibitor-based combinations targeting novel dependencies in MECOM-rearranged (r) AML: SET-2 cell line (AID 2202231); details: SET-2 AML cells viability, CellTiter-Glo luminescence, 48 h; viability: active compounds read low, concentration not given here; also: nearly all actives have a fitted effect of over 35% in size; also: potency is read from the fitted curve at half-maximal effect
# Outline: (§1)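 A 48 hr incubation preceded viability reading by CellTiter-Glo, with 15 min room-temperature development. Dose series had 11 points; normalization used DMSO and empty wells; AUC was computed and mean-centered per line as Z-AUC.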
# [2] = BET inhibitor-based combinations targeting novel dependencies in MECOM-rearranged (r) AML: UCSD-AML1 cell line (AID 2202235); also: nearly all actives have a fitted effect of over 40% in size; also: potency is read from the fitted curve at half-maximal effect
# Outline: (§2)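 Each compound is tested in an 11-point concentration series against 500 seeded cells/well for 48 hr. The luminescent viability signal is normalized to DMSO and blank wells, then reduced to AUC and a cell-line-centred Z-AUC.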
# [3] = BET inhibitor-based combinations targeting novel dependencies in MECOM-rearranged (r) AML: AML-194 cell line (AID 2202237; also: nearly all actives have a fitted effect of over 40% in size; also: potency is read from the fitted curve at half-maximal effect)
# Outline: as §1
# [4] = BET inhibitor-based combinations targeting novel dependencies in MECOM-rearranged (r) AML: AML-191 cell line (AID 2202236; also: nearly all actives have a fitted effect of over 35% in size; also: potency is read from the fitted curve at half-maximal effect)
# Outline: as §1
# [5] = BET inhibitor-based combinations targeting novel dependencies in MECOM-rearranged (r) AML: OCI-AML3 cell line (AID 2202232); details: Potency: OCI-AML3 viability; also: potency is read from the fitted curve at half-maximal effect; nearly all actives have a fitted effect of over 35% in size
# Outline: as §1
# [6] = BET inhibitor-based combinations targeting novel dependencies in MECOM-rearranged (r) AML: HNT-34 cell line (AID 2202234); also: nearly all actives have a fitted effect of over 35% in size
# Outline: as §2
# [7] = BET inhibitor-based combinations targeting novel dependencies in MECOM-rearranged (r) AML: MV-4-11 cell line (AID 2202233); also: potency is read from the fitted curve at half-maximal effect; nearly all actives have a fitted effect of over 45% in size
# Outline: as §2
compound,measurement,setting,value
Nc1nc(OC(c2ccc(-c3cccc(F)c3)cc2)C(F)(F)F)cc(-c2ccc(C[C@H](N)C(=O)O)cc2)n1 (stereo not given in full),viability,[1],120%
same,Potency,[2],inactive
same,Potency,[3],inactive
O=C(O)c1ccccc1-c1ccc(/C=c2\sc3nc4cc(Br)cnc4n3c2=O)o1,viability,[1],92.3%
same,Potency,[2],inactive
same,Potency,[4],inactive
same,Potency,[3],inactive
C=CC(=O)Nc1ccc(F)c(-c2ncnc3[nH]cc(C(=O)OCC)c23)c1,viability,[1],83.4%
same,Potency,[2],inactive
same,Potency,[4],inactive
COc1cccc2c1C(=O)c1c(O)c3c(c(O)c1C2=O)C[C@@](O)(C(C)=O)C[C@@H]3O[C@H]1C[C@H](N)[C@H](O)[C@H](C)O1,Potency,[5],0.0934 µM (active)
CC(=O)C1CCC2C3CCC4=CC(=O)CCC4(C)C3CCC12C (stereo not given),Potency,[1],18.6 µM (active)
same,Potency,[2],inactive
COC[C@@H](c1ccc(C(F)(F)F)cc1)N1CCN(C2(C)CCN(C(=O)c3c(C)ncnc3C)CC2)C[C@@H]1C,viability,[1],111%
same,Potency,[2],inactive
same,Potency,[4],inactive
O=C(O)CCC=CCC[C@@H]1[C@H](N2CCCCC2)[C@@H](O)C[C@@H]1OCc1ccc(-c2ccccc2)cc1,Potency,[1],1.18 µM (active)
same,Potency,[2],inactive
same,Potency,[3],inactive
O=c1ncccn1[C@@H]1O[C@H](CO)[C@@H](O)[C@H]1O,viability,[1],109%
same,Potency,[6],inactive
same,Potency,[3],inactive
OCCOc1ccc(/C(=C(/CCCl)c2ccccc2)c2ccccc2)cc1,Potency,[1],16.6 µM (active)
same,Potency,[2],inactive
same,Potency,[3],inactive
COc1ccc2nc(S(=O)Cc3ncc(C)c(OC)c3C)[nH]c2c1 (stereo not given),viability,[1],95.9%
same,Potency,[2],inactive
same,Potency,[4],inactive
same,Potency,[3],inactive
CN1C(=O)[C@@H](NC(=O)c2cc(Cc3ccccc3)on2)COc2ccccc21,viability,[1],73.2%
same,Potency,[2],inactive
same,Potency,[4],inactive
COc1cc2nccc(Oc3ccc(NC(=O)c4cn(C(C)C)c(=O)n(-c5ccc(F)cc5)c4=O)cc3F)c2cc1OC,viability,[1],113%
same,Potency,[2],inactive
same,Potency,[3],inactive
Nc1ncn([C@H]2C[C@H](O)[C@@H](CO)O2)c(=O)n1,Potency,[5],0.417 µM (active)
same,Potency,[7],0.332 µM (active)
CC(C)c1cnn2c(NCc3ccccc3)cc(NCCCCCCN)nc12,Potency,[5],23.5 µM (active)
same,Potency,[7],18.6 µM (active)
O=c1cc(-c2cccc3c2Sc2ccccc2S3)oc(N2CCOCC2)c1,Potency,[5],13.2 µM (active)
same,Potency,[7],18.6 µM (active)
C=CC(=O)N1CCC(C2CCNc3c(C(N)=O)c(-c4ccc(Oc5ccccc5)cc4)nn32)CC1 (stereo not given),Potency,[5],13.2 µM (active)
same,Potency,[7],10.5 µM (active)
CCC[C@H](Nc1nc(-c2ccc(NC(=O)NCC)c(OC)c2)ncc1C)c1cccnc1,Potency,[1],0.118 µM (active)
same,Potency,[2],0.132 µM (active)
same,Potency,[4],0.105 µM (active)
same,Potency,[3],0.105 µM (active)
O=C(NO)c1cnc(NC2(c3cccc(F)c3)CCCCC2)nc1,Potency,[1],9.34 µM (active)
same,Potency,[4],10.5 µM (active)
CONC(=O)Nc1ccc(-c2sc3c(c2CN(C)Cc2ccccc2)c(=O)n(-c2ccccc2)c(=O)n3Cc2c(F)cccc2F)cc1,viability,[1],104%
same,Potency,[2],inactive
same,Potency,[4],inactive
CC/C(=C(/CC)c1ccc(O)cc1)c1ccc(O)cc1,Potency,[1],20.9 µM (active)
same,Potency,[2],inactive
CCOc1ccc(Cc2cc([C@@H]3O[C@H](CO)[C@@H](O)[C@H](O)[C@H]3O)ccc2Cl)cc1,viability,[1],95%
same,Potency,[6],inactive
same,Potency,[3],inactive
CCn1c(=O)c2c(nc(/C=C/c3ccc(OC)c(OC)c3)n2C)n(CC)c1=O,viability,[1],107%
same,Potency,[2],inactive
same,Potency,[4],inactive
